Laboratory results as given in the OligoGym collection.

biological target: AATK; test: pooled miR-30 sensor sort-seq; sequence = guide strand; settings: shRNA
Also: reference of the scale not given here.

Point of comparison: TAGTCCTCTCTGTACTTGCAGT, sensor-assay potency score (higher = more potent) -1.18. Against it:
- TTGCGTTCCAGGTCCTCGCAGA — higher, -0.188
- AACTGCATCACCTCGTACCAGC — lower, -1.29
- TAGCTCATCCTCGCCAGTCAGC — higher, -1.1
- TCGGTAGGGATTCTTCTCGTTG — higher, -0.77
- TTCTGATCTCAGCGGAACCGGG — lower, -1.21
- TTGTACTCAAAATTGAGGCCTC — higher, 0.126
- TTGATGGCAGACACCTCGCCAC — higher, -0.828
- TAGTTCTCGGTGTCATAGCCAC — higher, -0.895

biological target: ABCA10; test: as above; settings: shRNA

Point of comparison: TTCATTTATTCTATTGTCCAGA, sensor-assay potency score (higher = more potent) -0.279. Against it:
- TTAGACAGAAATACTTTCCTAT — higher, 0.661
- TATCACTAAATATAACTCCCAC — lower, -0.516
- TTCTTTTATAACATTTCTGATT — lower, -1.16
- TTTATTTTAGCAAATACCCTGA — higher, -0.0638
- TTCTTCTTCGGGCTCTTCCGGA — lower, -0.863
- TTATTAACGATTAACAGGCTGG — lower, -0.301
- TTTATCATCAACATTTCCCAGC — higher, -0.195
- TTGAACATCTTCATCTTCTTCT — higher, 1.07
- TATTCTTTTATAACATTTCTGA — higher, 0.0597
- TTATTTTTTCTCCACTTGCGAA — lower, -1.28

biological target: ABCB11; test: as above; settings: shRNA

Point of comparison: TAGAGTGAAGTAAACACCTTTC, sensor-assay potency score (higher = more potent) -0.144. Against it:
- TTAGCTTTTGCATAACTTGGGG — higher, -0.00733
- TAGCTTTTGCATAACTTGGGGT — higher, 0.0681
- TACAACTGCAGAGATCACCCTG — higher, 0.317
- TAACCATCTTCTGACATGCAGT — lower, -1.16
- TTCTTGTAACTCAACGTCGTAG — lower, -0.168
- TTCTTCTCATCTTGTAACCTTG — lower, -0.836
- TTGCACTCAGTACAACTGCAGA — lower, -1.15
- TTTGCTGTCATGACCATCTATC — lower, -0.277
- TTGACTATCATCCCGATCTGAG — lower, -0.211
- TAGACTTATGATCTACAACAGC — lower, -1.33

biological target: ABCD4; test: as above; settings: shRNA

Point of comparison: TCTCATCATCGGCAGAACCTGA, sensor-assay potency score (higher = more potent) -0.963. Against it:
- TGCGATGACAACGTAACTCAGG — higher, -0.631
- TAGTAGACGAGGGTGAACGGGG — higher, -0.612
- ATCTGCATGTGCTTGAACCTAA — higher, -0.448
- TAGTCAAAGGTGTTGATGCCGA — higher, -0.776
- TTACAGATCTCACACTTCCAGA — higher, -0.864
- ATGAGCTGGGTGAAGCAGCTGA — higher, -0.109
- ATACCAGTTCCAGTCCACCTGC — lower, -0.984
- TTCGCTGTCAGTCCTCCTGGTC — higher, -0.858
